Potency data for 17 compounds are collected here from PubChem BioAssay (Tox21).

Values joined by “and” are separate entries in the source; they are usually repeats but may differ in a detail not shown here. Equal entries are not always repeated. Records with an inconclusive call do not appear. More than one record can exist for a structure, and the calls need not agree. Active and inactive are the calls of the source. Unless noted, calls follow the shape of the dose curve; as a rule, active = well fitted curve in the direction sought with a large enough effect in the repeat runs; inconclusive = weak or mixed curves; inactive = no such curve, though single readings can be large; an effect the other way counts as inactive or inconclusive.

A short description of assay [1]: qHTS assay to identify small molecule antagonists of the thyroid receptor (TR) signaling pathway - cell viability counter screen (AID 743064). Also: nearly all actives have a fitted effect of over 50% in size. Also: potency is read from the fitted curve at half-maximal effect. An outline of the steps: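 Rat GH3 pituitary tumor cells stably expressing two TR response elements driving luciferase were plated, rested 4 h, then dosed with library compounds and T3 (1 nM final). After 23.5 h at 37 °C, CellTiter-Fluor was added for 30 min and fluorescence recorded.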

The nature of assay [2]: qHTS assay to identify small molecule antagonists of the thyroid receptor (TR) signaling pathway (AID 743065). Also: nearly all actives have a fitted effect of over 55% in size. Also: potency is read from the fitted curve at half-maximal effect. The procedure, abridged:
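GH3.TRE-Luc rat pituitary cells carrying two TR response elements driving luciferase were plated for 4 h, given compound plus 1 nM T3 (final), and incubated 23.5 h at 37 C. ONE-Glo luminescence measured reporter inhibition; CellTiter-Fluor fluorescence tracked cytotoxicity.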

Assay [3] deals with thyroid hormone receptor (rat, GH3 cells). The assay can be described thus: qHTS assay to identify small molecule agonists of the thyroid receptor (TR) signaling pathway (AID 743066; calls by dose curve). A general note: qHTS replaces the single test concentration by a dilution series.
For assay [4], the target named is Estrogen receptor (Homo sapiens) (UniProt P03372). Put plainly: qHTS assay to identify small molecule antagonists of the estrogen receptor alpha (ER-alpha) signaling pathway (AID 743069; active = well fitted curve in the direction sought with a large enough effect in the signal ratio in the repeat runs, not every such curve was filed as active; the % refers to the signal ratio). The procedure, abridged:
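Screening used a UAS-driven beta-lactamase reporter integrated into HEK293 cells expressing ER-alpha, stimulated with 17beta-estradiol alongside test compounds over 18 hr at 37C; signal came from LiveBLAzer B/G FRET fluorescence.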

Assay [5] can be described thus: qHTS assay to identify small molecule antagonists of the estrogen receptor alpha (ER-alpha) signaling pathway - cell viability counter screen (AID 743074; calls by dose curve; also: nearly all actives have a fitted effect of over 45% in size).
The target in assay [6] is Estrogen receptor (Homo sapiens) (UniProt P03372). Put plainly: qHTS assay to identify small molecule agonists of the estrogen receptor alpha (ER-alpha) signaling pathway (AID 743075; calls by dose curve; also: potency is read from the fitted curve at half-maximal effect).
Chain of Estrogen receptor (Homo sapiens) (P03372 whole entry, looked up): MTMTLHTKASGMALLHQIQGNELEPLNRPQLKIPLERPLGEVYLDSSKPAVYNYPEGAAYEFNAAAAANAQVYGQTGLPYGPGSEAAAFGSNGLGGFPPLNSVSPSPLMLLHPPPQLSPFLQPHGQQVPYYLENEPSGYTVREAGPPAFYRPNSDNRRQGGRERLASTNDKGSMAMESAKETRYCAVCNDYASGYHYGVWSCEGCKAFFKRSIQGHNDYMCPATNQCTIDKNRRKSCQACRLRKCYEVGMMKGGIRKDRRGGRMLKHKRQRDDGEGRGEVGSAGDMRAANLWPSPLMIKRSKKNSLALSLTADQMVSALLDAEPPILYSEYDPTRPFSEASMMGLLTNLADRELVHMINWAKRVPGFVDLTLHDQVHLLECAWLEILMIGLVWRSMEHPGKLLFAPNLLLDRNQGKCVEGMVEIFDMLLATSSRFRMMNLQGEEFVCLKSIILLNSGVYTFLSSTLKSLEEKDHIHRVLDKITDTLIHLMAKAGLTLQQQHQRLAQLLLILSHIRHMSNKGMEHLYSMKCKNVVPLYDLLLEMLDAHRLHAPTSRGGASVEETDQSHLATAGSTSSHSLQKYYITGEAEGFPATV
Assay [7] has the same target. Put plainly: qHTS assay to identify small molecule agonists of the estrogen receptor alpha (ER-alpha) signaling pathway using the BG1 cell line (AID 743079). Also: nearly all actives have a fitted effect of over 20% in size. Also: potency is read from the fitted curve at half-maximal effect.
The nature of assay [8]: qHTS assay to identify small molecule antagonists of the estrogen receptor alpha (ER-alpha) signaling pathway using the BG1 cell line (AID 743080; calls by dose curve;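 also: BG1 cells stimulated with 17beta-estradiol alongside compound; series mostly up to about 70 µM; nearly all actives have a fitted effect of over 25% in size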). An outline of the steps:
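After 5 days in phenol-red-free 10% charcoal-stripped FBS medium, BG1-Luc-4E2 cells were seeded, left 24 h at 37 C, co-treated with compounds and 17beta-estradiol for 21.5 h, then assayed for viability and luciferase.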

A short description of assay [9]: qHTS assay to identify small molecule antagonists of the estrogen receptor alpha (ER-alpha) signaling pathway using the BG1 cell line - cell viability counter screen (AID 743081).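 Also: compound given together with 17beta-estradiol as the ER stimulus; series mostly up to about 70 µM; nearly all actives have a fitted effect of over 45% in size.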
A further assay has as its target Aromatase (Homo sapiens) (UniProt P11511). The assay can be described thus: qHTS assay to identify aromatase inhibitors (AID 743083). Also: nearly all actives have a fitted effect of over 55% in size. Also: potency is read from the fitted curve at half-maximal effect.

Chain of Aromatase (Homo sapiens) (P11511 whole entry, looked up): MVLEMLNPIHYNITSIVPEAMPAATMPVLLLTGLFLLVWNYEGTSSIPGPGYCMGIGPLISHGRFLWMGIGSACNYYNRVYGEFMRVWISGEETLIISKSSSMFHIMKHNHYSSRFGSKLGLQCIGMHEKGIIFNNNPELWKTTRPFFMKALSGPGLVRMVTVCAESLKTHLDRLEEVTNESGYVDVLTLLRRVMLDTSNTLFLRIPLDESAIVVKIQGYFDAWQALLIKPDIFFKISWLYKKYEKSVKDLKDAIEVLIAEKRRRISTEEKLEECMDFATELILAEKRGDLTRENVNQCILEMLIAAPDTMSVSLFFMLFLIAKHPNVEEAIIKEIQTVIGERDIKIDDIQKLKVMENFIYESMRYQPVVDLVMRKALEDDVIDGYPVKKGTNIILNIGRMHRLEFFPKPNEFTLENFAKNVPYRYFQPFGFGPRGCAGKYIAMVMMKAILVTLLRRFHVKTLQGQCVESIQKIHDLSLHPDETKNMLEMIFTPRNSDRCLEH

Regarding `CC1(C)C(C=C(Cl)Cl)C1C(=O)OCc1cccc(Oc2ccccc2)c1` (centres undefined), the Potency entry in assay [1], in [2], in [3], in [4], in [5] and in [6] was “inactive” each time. Moreover, the Potency entry (in [7]; in [8]; in [9]; with Aromatase (Homo sapiens)) was “inactive” throughout.
Take `CCCCCCCCCCCCCO`: the Potency entry in [1], in assay [2], in assay [3], in assay [4], in assay [5] and in [6] was “inactive” in each case. The Potency entry (in assay [7]; in [8]; in assay [9]; with Aromatase (Homo sapiens)) was “inactive” in each case.
On to `O=Cc1ccccc1C=O`, for which the Potency is 10.6 µM (active) and 2.43 µM (active) in [1]; 9.44 µM (active) and 2.17 µM (active) in assay [2]; 23.9 µM [activator] (active) and inactive in assay [6]; 21.1 µM (active) and 30.6 µM (active) in [7]; “inactive and 8.63 µM (active)” in the assay with Aromatase (Homo sapiens). Further, the Potency result in [3], in assay [4], in assay [5] and in [9] was “inactive” each time.
Take `O=S1(=O)CCCO1`: the Potency entry in assay [1], in assay [2], in assay [3], in assay [4], in assay [5] and in [6] was “inactive” each time. Also, the Potency entry (in assay [7]; in assay [8]; in assay [9]; in the assay with Aromatase (Homo sapiens)) was “inactive” each time.
For `O=C(O)COCCN1CCN(C(c2ccccc2)c2ccc(Cl)cc2)CC1` (centres undefined), the Potency entry in [1], in [2], in [3], in [4], in assay [5] and in assay [6] was “inactive” in each case. The Potency result in assay [7], in assay [8] and in [9] was “inactive” in each case.
Consider `c1ccc2c(c1)[nH]c1ccccc12`, for which the Potency result in assay [1], in [2], in assay [3], in assay [4], in [5] and in assay [6] was “inactive” in each case. The Potency entry (in [7]; in assay [8]; in [9]; in the assay with Aromatase (Homo sapiens)) was “inactive” throughout.
With `C1CN(SSN2CCOCC2)CCO1`, the Potency in assay [1] was 67.9 µM (active); in assay [2] it was 60.5 µM (active). Besides, the Potency entry in assay [3], in assay [4], in [5], in [6], in assay [7] and in assay [8] was “inactive” in each case. Further, the Potency entry in assay [9] is “inactive”.
Turning to `Brc1nc2ccccc2s1`, the Potency entry in assay [1], in [2], in assay [3], in assay [4], in [6] and in [7] was “inactive” in each case. The Potency entry (in [8]; in assay [9]; with Aromatase (Homo sapiens)) was “inactive” each time.
Consider `CCCCCCCCCCCCO`, for which the Potency result in [1], in assay [2], in [3], in assay [4], in [5] and in assay [6] was “inactive” each time. Moreover, the Potency result (in [7]; in assay [8]; in assay [9]; with Aromatase (Homo sapiens)) was “inactive” throughout.
As to `CN(C)/N=N/c1nc[nH]c1C(N)=O`, the Potency result in assay [1], in assay [2], in assay [3], in assay [4], in assay [5] and in assay [6] was “inactive” in each case. Besides, the Potency result (in assay [7]; in [8]; in [9]; in the assay with Aromatase (Homo sapiens)) was “inactive” in each case.
Regarding `CC(=O)Oc1c(C)c(C)c2c(c1C)CC[C@@](C)(CCC[C@H](C)CCC[C@H](C)CCCC(C)C)O2`, the Potency entry in [1], in assay [2], in assay [3], in assay [4], in assay [5] and in assay [6] was “inactive” each time. Besides, the Potency result (in assay [7]; in assay [8]; in assay [9]; with Aromatase (Homo sapiens)) was “inactive” in each case.
Turning to `NCCOCCO`, the Potency result in [1], in [2], in assay [3], in [4], in assay [5] and in [6] was “inactive” each time. Also, the Potency entry (in assay [7]; in assay [8]; in assay [9]; with Aromatase (Homo sapiens)) was “inactive” each time.
As to `C1COCCN1`, the Potency result in assay [1], in assay [2], in assay [3], in [4], in assay [5] and in assay [6] was “inactive” in each case. Further, the Potency result (in [7]; in assay [8]; in assay [9]; with Aromatase (Homo sapiens)) was “inactive” each time.
As to `COc1ccc2nc(N)sc2c1`, the Potency result in assay [1], in [2], in assay [3], in [4], in assay [5] and in assay [6] was “inactive” each time. Also, the Potency result (in assay [9]; with Aromatase (Homo sapiens)) was “inactive” in each case. Besides, in assay [7], the Potency is 30.6 µM (active) and 54.5 µM (active).
With `CCc1cccc2c3c([nH]c12)C(CC)(CC(=O)O)OCC3` (centres undefined), the Potency result in assay [1], in assay [2], in assay [3], in [4], in assay [5] and in assay [6] was “inactive” each time. Besides, the Potency result (in assay [7]; in [8]; in assay [9]; with Aromatase (Homo sapiens)) was “inactive” each time.
With `CC(=O)O[C@]1(C(C)=O)CC[C@H]2[C@@H]3C=C(C)C4=CC(=O)CC[C@]4(C)[C@H]3CC[C@@]21C`, the Potency entry in assay [1], in assay [3], in [5], in assay [6], in assay [7] and in assay [8] was “inactive” each time. Further, the Potency result (in [9]; with Aromatase (Homo sapiens)) was “inactive” in each case. In addition, in assay [2], the Potency is 27.3 µM (active).
Consider `CCOC(=O)C(C)Oc1ccc(Oc2cnc3cc(Cl)ccc3n2)cc1` (centres undefined), for which the Potency entry in assay [1], in assay [2], in [3], in assay [4], in [5] and in [6] was “inactive” each time. In addition, the Potency result (in assay [7]; in assay [8]; in assay [9]; in the assay with Aromatase (Homo sapiens)) was “inactive” in each case.
